Data as given in PubChem BioAssay (Tox21).
Inconclusive results are not listed. A call without a number means that no potency is given here. Unmarked numbers belong to inactive results. Activity calls are given as the source filed them. The call rests on the fitted dose curve; in most records, active means well fitted curve in the direction sought with a large enough effect in the repeat runs; inconclusive means weak or mixed curves; inactive means no such curve, though single readings can be large; an effect the other way counts as inactive or inconclusive.

How the values were obtained:
[1] = target: Cytochrome P450 2C19 (Homo sapiens) (UniProt P33261); assay: Cytochrome P450 Family 2 Subfamily C Member 19 (CYP2C19) small molecule antagonists: luciferase reporter qHTS assay (AID 1671197); further: nearly all actives have a fitted effect of over 65% in size; further: potency means the concentration at half of the fitted maximal effect; on activity change, negative = inhibition: series mostly up to about 120 µM
Cytochrome P450 2C19 (Homo sapiens), sequence (P33261 whole entry, looked up): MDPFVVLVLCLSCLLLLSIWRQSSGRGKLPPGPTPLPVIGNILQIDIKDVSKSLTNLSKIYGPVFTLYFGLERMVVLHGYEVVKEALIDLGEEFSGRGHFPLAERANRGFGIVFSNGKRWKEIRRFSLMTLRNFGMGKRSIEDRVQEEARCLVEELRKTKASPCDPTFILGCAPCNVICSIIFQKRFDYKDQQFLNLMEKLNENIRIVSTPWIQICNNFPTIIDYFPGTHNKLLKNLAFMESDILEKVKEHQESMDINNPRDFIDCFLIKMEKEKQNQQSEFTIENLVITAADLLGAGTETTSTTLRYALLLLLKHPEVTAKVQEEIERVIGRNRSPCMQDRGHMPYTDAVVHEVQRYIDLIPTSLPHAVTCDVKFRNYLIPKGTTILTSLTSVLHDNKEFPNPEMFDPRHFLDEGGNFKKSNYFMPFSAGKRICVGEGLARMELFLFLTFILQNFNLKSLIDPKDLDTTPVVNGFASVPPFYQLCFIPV
Summary of the method: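 P450-Glo CYP2C19 screening system; proluciferin substrate; DMSO compound stocks; 10 min RT preincubation; NADPH regeneration, 1 h at 37C; luciferin detection reagent, 20 min RT; luminescence as RLU.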

[2] = target: Cytochrome P450 2C9 (Homo sapiens) (UniProt P11712); assay: Cytochrome P450 Family 2 Subfamily C Member 9 (CYP2C9) small molecule antagonists: luciferase reporter qHTS assay (AID 1671198); further: nearly all actives have a fitted effect of over 50% in size; further: potency means the concentration at half of the fitted maximal effect; on activity change, negative = inhibition: series mostly up to about 120 µM
Cytochrome P450 2C9 (Homo sapiens), sequence (P11712 whole entry, looked up): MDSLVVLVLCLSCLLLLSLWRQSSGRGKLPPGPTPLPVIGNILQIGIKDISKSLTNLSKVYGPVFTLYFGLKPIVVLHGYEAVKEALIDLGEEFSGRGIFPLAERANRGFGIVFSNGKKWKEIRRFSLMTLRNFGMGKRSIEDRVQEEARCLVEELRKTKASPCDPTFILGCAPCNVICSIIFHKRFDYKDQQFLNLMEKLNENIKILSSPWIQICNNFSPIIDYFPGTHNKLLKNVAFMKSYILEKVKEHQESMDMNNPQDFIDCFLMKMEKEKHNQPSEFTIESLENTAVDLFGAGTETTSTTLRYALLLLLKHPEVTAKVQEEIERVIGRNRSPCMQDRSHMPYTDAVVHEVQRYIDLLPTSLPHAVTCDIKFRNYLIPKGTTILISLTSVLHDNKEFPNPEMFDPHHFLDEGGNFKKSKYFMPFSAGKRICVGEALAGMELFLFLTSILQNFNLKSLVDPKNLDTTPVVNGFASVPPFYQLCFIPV
Summary of the method: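 CYP2C9 activity was measured with a P450-Glo proluciferin substrate. Enzyme–substrate mix was held with compound for 10 min at room temperature, then NADPH regeneration solution was added for 1 h at 37C. Luciferin product was read as luminescence.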

[3] = target: Voltage-gated inwardly rectifying potassium channel KCNH2 (Homo sapiens) (UniProt Q12809); assay: Human Ether-a-go-go-Related Gene (hERG) channel small molecule antagonists: fluorescence cell-based qHTS assay (AID 1671200); further: series mostly up to about 77 µM; nearly all actives have a fitted effect of over 50% in size
Voltage-gated inwardly rectifying potassium channel KCNH2 (Homo sapiens), sequence (Q12809 whole entry, looked up): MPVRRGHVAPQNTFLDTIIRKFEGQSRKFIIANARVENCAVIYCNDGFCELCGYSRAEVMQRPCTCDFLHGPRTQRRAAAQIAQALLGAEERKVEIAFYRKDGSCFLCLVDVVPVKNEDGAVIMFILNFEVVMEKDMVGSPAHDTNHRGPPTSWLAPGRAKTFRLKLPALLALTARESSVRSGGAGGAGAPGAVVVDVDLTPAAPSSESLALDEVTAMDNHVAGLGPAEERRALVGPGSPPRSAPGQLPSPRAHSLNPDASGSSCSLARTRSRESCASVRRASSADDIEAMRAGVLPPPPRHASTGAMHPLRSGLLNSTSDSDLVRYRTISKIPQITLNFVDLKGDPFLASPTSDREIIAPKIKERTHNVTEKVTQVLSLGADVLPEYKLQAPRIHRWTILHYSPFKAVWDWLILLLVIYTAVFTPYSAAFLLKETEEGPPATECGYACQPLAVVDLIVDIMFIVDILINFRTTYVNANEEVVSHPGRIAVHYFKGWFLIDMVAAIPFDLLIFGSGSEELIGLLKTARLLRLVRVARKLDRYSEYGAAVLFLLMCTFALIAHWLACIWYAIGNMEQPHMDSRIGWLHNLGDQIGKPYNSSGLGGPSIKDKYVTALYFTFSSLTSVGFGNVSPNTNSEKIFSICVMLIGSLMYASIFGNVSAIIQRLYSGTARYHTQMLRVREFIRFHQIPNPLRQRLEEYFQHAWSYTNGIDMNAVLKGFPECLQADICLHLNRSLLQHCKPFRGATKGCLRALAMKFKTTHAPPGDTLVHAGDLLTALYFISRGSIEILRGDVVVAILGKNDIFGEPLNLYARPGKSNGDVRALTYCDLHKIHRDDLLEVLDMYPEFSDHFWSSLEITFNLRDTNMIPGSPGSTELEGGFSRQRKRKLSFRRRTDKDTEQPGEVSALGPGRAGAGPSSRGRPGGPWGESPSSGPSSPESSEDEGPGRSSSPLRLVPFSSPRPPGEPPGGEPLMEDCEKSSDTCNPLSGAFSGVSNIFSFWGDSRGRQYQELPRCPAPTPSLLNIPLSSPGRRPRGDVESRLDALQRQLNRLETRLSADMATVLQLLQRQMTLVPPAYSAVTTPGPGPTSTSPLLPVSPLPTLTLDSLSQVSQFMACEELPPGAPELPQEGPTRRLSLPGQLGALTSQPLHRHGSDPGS
Summary of the method: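 Thallium flux as potassium surrogate: FluxOR II dye loaded 1 h at room temperature into hERG-expressing U2OS cells, then stimulus buffer added after 10 min. Kinetic 480 nm excitation/540 nm emission read, 2 min.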

[4] = target: Cytochrome P450 3A4 (Homo sapiens) (UniProt P08684); assay: Cytochrome P450 Family 3 Subfamily A Member 4 (CYP3A4) small molecule antagonists: luciferase reporter qHTS assay (AID 1671201); further: nearly all actives have a fitted effect of over 50% in size; further: potency means the concentration at half of the fitted maximal effect; on activity change, negative = inhibition: series mostly up to about 120 µM
Cytochrome P450 3A4 (Homo sapiens), sequence (P08684 whole entry, looked up): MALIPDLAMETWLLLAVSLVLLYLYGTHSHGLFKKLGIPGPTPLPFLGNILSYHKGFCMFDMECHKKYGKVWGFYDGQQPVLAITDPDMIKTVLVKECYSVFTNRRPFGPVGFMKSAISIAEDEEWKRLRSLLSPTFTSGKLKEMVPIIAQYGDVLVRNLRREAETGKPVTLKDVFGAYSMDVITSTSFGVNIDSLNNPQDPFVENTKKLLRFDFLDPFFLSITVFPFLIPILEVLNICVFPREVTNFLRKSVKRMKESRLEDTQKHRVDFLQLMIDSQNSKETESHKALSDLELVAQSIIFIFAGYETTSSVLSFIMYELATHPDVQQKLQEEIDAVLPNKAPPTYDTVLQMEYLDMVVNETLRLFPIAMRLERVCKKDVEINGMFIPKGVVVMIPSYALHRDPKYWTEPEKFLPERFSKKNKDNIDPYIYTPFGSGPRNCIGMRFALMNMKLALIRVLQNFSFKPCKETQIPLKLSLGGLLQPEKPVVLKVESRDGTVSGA
Summary of the method: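 Recombinant human CYP3A4 converts a proluciferin substrate to luciferin over 1 h at room temperature after NADPH regeneration solution is added (compound preincubated 10 min); detection reagent stops reaction, luminescence read 20 min later as relative units.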

[5] = target: Cytochrome P450 1A2 (Homo sapiens) (UniProt P05177); assay: Cytochrome P450 Family 1 Subfamily A Member 2 (CYP1A2) small molecule antagonists: luciferase reporter qHTS assay (AID 1671199); further: nearly all actives have a fitted effect of over 50% in size; further: potency means the concentration at half of the fitted maximal effect; on activity change, negative = inhibition: series mostly up to about 120 µM
Cytochrome P450 1A2 (Homo sapiens), sequence (P05177 whole entry, looked up): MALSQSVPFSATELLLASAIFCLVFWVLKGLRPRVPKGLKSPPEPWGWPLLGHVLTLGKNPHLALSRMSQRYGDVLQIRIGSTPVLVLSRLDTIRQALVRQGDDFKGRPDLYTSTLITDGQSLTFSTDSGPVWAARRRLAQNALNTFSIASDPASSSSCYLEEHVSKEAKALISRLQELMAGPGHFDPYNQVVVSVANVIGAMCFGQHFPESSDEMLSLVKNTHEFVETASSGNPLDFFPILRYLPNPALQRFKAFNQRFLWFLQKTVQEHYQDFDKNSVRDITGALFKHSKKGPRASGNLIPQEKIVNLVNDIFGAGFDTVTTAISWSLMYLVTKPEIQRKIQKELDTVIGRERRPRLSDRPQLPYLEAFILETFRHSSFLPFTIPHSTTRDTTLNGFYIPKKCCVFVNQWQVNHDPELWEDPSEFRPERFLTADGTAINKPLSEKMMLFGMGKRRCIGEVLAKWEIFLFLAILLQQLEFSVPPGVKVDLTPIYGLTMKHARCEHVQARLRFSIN
Summary of the method: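 P450-Glo CYP1A2 enzyme–proluciferin substrate mix with compound 10 min at room temperature, then NADPH regeneration 1 h at room temperature. Luciferin detection reagent added, luminescence read after 20 min; furafylline positive control.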

Compound	Potency [1]	Potency [2]	Potency [3]	Potency [4]	Potency [5]	activity change, negative = inhibition [1]	activity change, negative = inhibition [3]	activity change, negative = inhibition [4]
O=C(O)c1cccc(Cl)c1Cl	inactive	inactive	inactive	inactive	–	–	–	–
OCc1c2ccccc2cc2ccccc12	35.7 µM (active)	22.5 µM (active)	inactive	25.3 µM (active)	0.897 µM (active)	–	–	–
NCCCN1CCN(CCCN)CC1	inactive	inactive	inactive	inactive	–	–	–	–
N#CSCC(=O)O	inactive	inactive	inactive	inactive	–	–	–	–
CCCCCCn1c(=O)c2c(ncn2C)n(C)c1=O	30.9 µM (active)	inactive	inactive	inactive	15.5 µM (active)	–	–	–
COc1nc(C)nc(NC(=O)NS(=O)(=O)c2ccccc2OCCCl)n1	inactive	inactive	inactive	–	–	–	–	–
CCC/C=C/CO	inactive	inactive	inactive	inactive	inactive	–	–	–
Cc1cc(S(=O)(=O)O)c(N)cc1Cl	80.5 µM (active)	28.6 µM (active)	inactive	inactive	inactive	–	–	–
CC1(C)O[C@@H]2C[C@H]3[C@@H]4CCC5=CC(=O)CC[C@]5(C)[C@@]4(F)[C@@H](O)C[C@]3(C)[C@]2(C(=O)CCl)O1	34.7 µM (active)	15.5 µM (active)	inactive	–	inactive	–	–	–
Cc1ccccc1C(=O)Nc1ccc(C(=O)N2CCCC(O)c3cc(Cl)ccc32)c(C)c1 (stereo not given)	inactive	15.5 µM (active)	inactive	–	inactive	–	–	–
CCCCC(CC)COC(=O)COc1cc(Cl)c(Cl)cc1Cl (stereo not given)	7.1 µM (active)	8.94 µM (active)	inactive	6.33 µM (active)	15.9 µM (active)	–	–	–
CC(=O)Oc1cc(C(C)C)c(OCCN(C)C)cc1C	inactive	inactive	inactive	inactive	5.12 µM (active)	–	–	–
COc1cc2c(cc1N)oc1ccccc12	4.57 µM (active)	6.46 µM (active)	inactive	7.25 µM (active)	0.513 µM (active)	–	–	–
NCCC(O)(P(=O)(O)O)P(=O)(O)O	inactive	inactive	inactive	inactive	–	–	–	–
FC(F)(F)C(F)(F)C(F)(F)C(F)(F)C(F)(F)C(F)(F)C(F)(F)C(F)(F)Br	inactive	inactive	inactive	inactive	inactive	–	–	–
CN1CCN(c2c(F)cc3c(=O)c(C(=O)O)cn4c3c2SCC4)CC1	inactive	–	inactive	–	inactive	–	–	–

Compound	Potency [1]	Potency [2]	Potency [3]	Potency [4]	Potency [5]	activity change, negative = inhibition [1]	activity change, negative = inhibition [3]	activity change, negative = inhibition [4]
CCCCCCCCCCCCOCCOS(=O)(=O)O	79.6 µM (active)	71 µM (active)	inactive	inactive	–	–	–	–
Oc1ccccc1C=NCc1ccccc1	inactive	inactive	inactive	–	inactive	–	–	–
CCOc1ccc(NC(N)=O)cc1	inactive	inactive	inactive	inactive	–	–	–	–
CC(C)S	inactive	inactive	inactive	inactive	inactive	–	–	–
CC(C)(C)C1CCCCC1=O (stereo not given)	inactive	inactive	inactive	inactive	inactive	–	–	–
C[C@@H]1CN(c2c(F)c(F)c3c(=O)c(C(=O)O)cn(C4CC4)c3c2F)C[C@H](C)N1	–	inactive	–	–	inactive	5.04% [at 23.6 µM]	7.01% [at 15.8 µM]	9.32% [at 23.6 µM]
O=C1CCCc2ccccc21	inactive	inactive	inactive	inactive	36 µM (active)	–	–	–
CC1=C2[C@H](/C=C(\C)C(=O)O)CC[C@@H](C)[C@H]2CC1	73.7 µM (active)	65.6 µM (active)	inactive	inactive	65.6 µM (active)	–	–	–
C1CSCCS1	inactive	inactive	inactive	inactive	–	–	–	–
O=C(C(Cl)Cl)N1CCOC12CCCCC2	39.9 µM (active)	63.3 µM (active)	inactive	inactive	inactive	–	–	–
OCc1ccccc1O	inactive	inactive	inactive	inactive	–	–	–	–
O=C(O)[C@@H]1CSCN1	inactive	inactive	inactive	inactive	–	–	–	–
CCCCCOc1ccc(C2SC(=O)NC2=O)cc1OCC (stereo not given)	inactive	9.77 µM (active)	inactive	–	–	–	–	–
O=C(CC(=O)C(F)(F)F)c1ccccc1	36.1 µM (active)	32.2 µM (active)	inactive	inactive	–	–	–	–
Cc1c[nH]c(=S)[nH]c1=O	79.9 µM (active)	–	inactive	inactive	63.5 µM (active)	–	–	–
